From PubChem BioAssay AID624169 (The Scripps Research Institute Molecular Screening Center, 2012) come the findings set out here.

Out of some 360,000 compounds screened, about 2,400 (0.67%) were called active. For the sample, actives were picked, then their nearest neighbours and some compounds at random. A number with no mark means an inactive call.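 Rule for the calls: active = activation above a run cutoff, the mean activation of all tested compounds plus 3 SD (cut at about 14% in these data); inactive = the rest.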

This assay deals with 5-hydroxytryptamine receptor 2A (Mus musculus) (UniProt P35363). In words: activation of mouse 5-HT2A receptor – cell-based, luminescence, primary screen (AID 624169).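 Note: 0% = plate median of compound wells and 100% = 30 µM serotonin.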 The conditions noted are these: CHO-K1 mHTR2A beta-arrestin complementation, at 7.6 µM, active compounds read high, percent of 30 µM serotonin response.
5-hydroxytryptamine receptor 2A (Mus musculus), sequence (P35363 whole entry, looked up): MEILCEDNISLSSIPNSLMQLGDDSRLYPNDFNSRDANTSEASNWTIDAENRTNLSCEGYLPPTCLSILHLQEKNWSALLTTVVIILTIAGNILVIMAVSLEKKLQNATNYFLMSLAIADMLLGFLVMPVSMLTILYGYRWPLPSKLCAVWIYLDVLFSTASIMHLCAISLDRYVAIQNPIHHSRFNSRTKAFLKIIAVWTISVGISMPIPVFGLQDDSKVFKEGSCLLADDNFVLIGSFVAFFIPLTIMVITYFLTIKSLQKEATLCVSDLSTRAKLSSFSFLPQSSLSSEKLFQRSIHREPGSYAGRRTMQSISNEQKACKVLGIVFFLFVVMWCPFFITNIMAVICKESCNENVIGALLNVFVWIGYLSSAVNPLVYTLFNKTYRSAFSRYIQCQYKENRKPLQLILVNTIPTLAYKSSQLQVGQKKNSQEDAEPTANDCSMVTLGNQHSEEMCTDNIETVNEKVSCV
Consider `C=CCn1c(=NC(=O)c2cccs2)sc2cc(NC(C)=O)ccc21`, for which the activation was 23.5% (active).
The result for `N=C1c2ccccc2-c2ccccc21` reads 3.53%; that for `O=C(OCC(=O)N1CCOCC1)c1ccc(N2CCOCC2)c([N+](=O)[O-])c1`, -5.4%.
Regarding `CCCNS(=O)(=O)c1ccc(CCC(=O)N2CCCC2)cc1`, the activation is 0.26%.
Regarding `COc1ccc(C(=O)COC(=O)c2ccc3ccccc3n2)cc1`, the activation is -0.68%.
The result for `CCn1cc(C(=O)N2CC=C(c3ccccc3)CC2)c(=O)c2ccc(C)nc21` reads -3.76%; that for `Cc1ccc(C(=O)NCC(=O)OCc2nnc(-c3ccccc3)o2)cc1`, 14.8% (active); that for `Cn1cc(S(=O)(=O)N2CCC(Cc3ccccc3)CC2)c(=O)n(C)c1=O`, -1.79%.
Under `CC(=O)N1c2ccc(S(=O)(=O)N3CCC(C(=O)NC4CCCCC4C)CC3)cc2CC1C` (stereo unspecified) stands 15.7% (active); under `O=C(c1ccc2ccccc2n1)N1CCN(c2ccccc2Cl)CC1`, 7.25%; under `CC(=O)c1ccc(OCC(O)CN2CCN(S(=O)(=O)c3cccc(Br)c3)CC2)cc1` (stereo unspecified), 1.8%.
Under `CCCCN(C(=O)c1ccc(C)o1)c1c(N)n(CCCC)c(=O)[nH]c1=O` stands -12.3%; under `Nc1cc(C(=O)N2CCN(c3ccccc3Cl)CC2)ccc1N1CC2CC(C1)c1cccc(=O)n1C2` (stereo unspecified), 17.7% (active).
As for `CCCCn1c(N)c(N(CCC(C)C)C(=O)c2ccc([N+](=O)[O-])o2)c(=O)[nH]c1=O`, the activation was 5.32%.
Under `CCCOc1ccc(Cl)cc1Nc1nc(NCCO)nc(N2CCCC2)n1` stands 0.98%; under `C[C@@H]1C(c2ccc(F)cc2)=NN(c2ccc(Br)cc2)[C@H]1C(=O)N1CCOC1=O`, -5.98%; under `CN1CCC(=O)N([C@H](CO)Cc2ccccc2)CC1`, -5.13%.
In the case of `COc1ccc(-c2ccc(CN3C(C(C)C)C(=O)N(Cc4cn(CC5CCCCC5)nn4)CCS3(=O)=O)cc2)cn1` (stereo unspecified), the activation is -1.52%.
Consider `CCOC(=O)c1ccc(NC(=O)CCn2c(=O)oc3ccccc32)cc1`, for which the activation was -5.94%.
Under `Fc1ccc2[nH]c3c(N4CCSCC4)ncnc3c2c1` stands 16.4% (active); under `O=C(O)c1ccccc1Cc1ccc(F)c2ccccc12`, -0.35%.
The result for `O=C(Nc1ccccc1C(=O)O)c1ccc(N2C(=O)C3CC=CCC3C2=O)cc1` (stereo unspecified) reads -7.43%; that for `Cc1ccc(CN2CCN(c3ncccn3)CC2)c(C)c1`, 25.6% (active); that for `CCSCc1nc(N)nc(NCCc2ccccc2)n1`, -1.03%.
Consider `C[C@@H]1ON(C)[C@H]2C[C@H]3c4cc(N5CCN(C)CC5)ccc4CCN3C(=O)[C@@H]12`, for which the activation was 29.5% (active).
For the compound `COCCN(Cc1cc2cc3c(cc2nc1Cl)OCO3)C(=O)c1cccc(C)c1`, the activation is 16.6% (active).
In the case of `COC(=O)[C@]12CCCCC=C1N(Cc1ccc3c(c1)OCO3)C(=O)[C@H](CC(=O)NCc1cccs1)C2`, the activation is 7.05%.
`CC(=O)Nc1cc(-c2ccccc2F)cn2c(-c3cccc(C(F)(F)F)c3)cnc12`: the activation is 1.96%.
Under `CNc1ccc(SC#N)cc1` stands 8.45%; under `O=C1CCc2cc(S(=O)(=O)N3CCC(C(=O)NCc4ccccc4Cl)CC3)ccc2N1`, 19.6% (active); under `COC(=O)c1ccc(NS(=O)(=O)c2cc3c4c(c2)C(C)C(=O)N4CCC3)cc1` (stereo unspecified), 2.55%.
In the case of `O=C(Nc1ccc(Cl)cc1)c1csc([C@H]2C[C@H](O)[C@@H](CO)O2)n1`, the activation was 4.98%.
Under `Cc1ccc(C(=O)Nc2ccccc2-c2ccccc2)cc1S(=O)(=O)Nc1ccccc1` stands 5.68%; under `CC(C)(C)Oc1ccccc1Nc1nc(NCCO)nc(N2CCCC2)n1`, 23.9% (active).
Under `Cc1cc(C(=O)OCC(=O)N2C(C)CCCC2C)c2ccccc2n1` (stereo unspecified) stands 5%.
Under `Cc1cc(NC(=O)CSCc2ccccc2C)no1` stands -1.07%.
On to `CC(=O)N1c2ccc(S(=O)(=O)N3CCC(C(=O)NCc4ccc(F)cc4)CC3)cc2CC1C` (stereo unspecified), for which the activation is 5.7%.
Under `Cc1oc2cc([N+](=O)[O-])c(O)c([N+](=O)[O-])c2c1C(=O)c1ccc(Br)cc1` stands -3.12%.
The result for `O=C(NCc1ccco1)c1cnn2c(C(F)(F)F)cc(-c3ccco3)nc12` reads 0.02%; that for `O=c1[nH]nc(Cc2ccccn2)c2ccccc12`, 2.3%; that for `Cc1cc(C)n(S(=O)(=O)c2cccc([N+](=O)[O-])c2)n1`, 18.4% (active).
Under `Cc1ccc(CCNC(=O)CN2C(=O)CSc3ccc(S(=O)(=O)N4CCOCC4)cc32)cc1` stands -3.24%.
`CCN(CC(=O)Nc1cccc(S(=O)(=O)N2CCCCC2)c1)Cc1ccccc1`: the activation was -11.3%.
Turning to `CCOC(=O)Cc1cc(=O)[nH]c(=O)[nH]1`, the activation was -0.86%.
The result for `COc1ccc(NC(=O)CSc2nc(SC)ns2)c(OC)c1` reads 0.26%; that for `COC(=O)[C@@H]1CCCN1C(=O)c1cc(COc2cccc3cccnc23)on1`, 2.24%.
The result for `COc1ccc(OC)c(C(O)c2ncc(-c3cccc(C(F)(F)F)c3)[nH]2)c1` (stereo unspecified) reads -2.32%.
The result for `COCc1cc(=O)oc2cc(NS(=O)(=O)c3ccc(C)cc3)ccc12` reads 6.31%.
In the case of `O=C(Nc1nnc([C@H]2C[C@H](O)[C@@H](CO)O2)s1)c1cccc(Cl)c1`, the activation was 5.77%.
`CC(=O)OCCOCn1cnn2c(=O)c(Br)c(C)nc12`: the activation was 1.26%.
Consider `CCn1c(SCC(=O)NCC2CCCO2)nc2ccccc21` (stereo unspecified), for which the activation was 2.38%.
Regarding `COc1ccc(N2CC(C(=O)NCCN3C(=O)S/C(=C\c4cccnc4)C3=O)CC2=O)c(OC)c1` (stereo unspecified), the activation is 18.4% (active).
The result for `CCS(=O)(=O)Nc1ccc(C2=NN(S(=O)(=O)c3ccc(F)cc3)C(c3ccco3)C2)cc1` (stereo unspecified) reads -6.66%; that for `Cc1ccc2nc(-c3ccncc3)cc(C(=O)Nc3ccncc3)c2c1`, 14.5% (active).
As to `CCN(CCCNC(=O)CCn1c(=O)[nH]c2ccsc2c1=O)c1ccccc1`, the activation was 2.47%.
In the case of `Cc1cc(C(=O)OCC(=O)N2c3ccccc3NC(=O)C2(C)C)c(C)n1-c1ccccc1`, the activation was 15.2% (active).
Turning to `Cc1c(Br)c([N+](=O)[O-])nn1CC(=O)Nc1sc2c(c1C(=O)OC(C)C)CCC(C)C2` (stereo unspecified), the activation was 2.43%.
Under `CC(C)NS(=O)(=O)c1ccc(NC(=O)C2CCCCC2)cc1` stands -5.58%; under `Cc1noc(C)c1S(=O)(=O)N(CC(=O)Nc1ccc2c(c1)OCCO2)c1ccc(C(C)C)cc1`, 18.8% (active); under `CC1=C(C(=O)N2CCOCC2)CC(CC(=O)NCC2CCCCC2)C(=O)N1Cc1ccc(F)cc1` (stereo unspecified), 0.51%.
Take `Cc1ccc(C)c(NC(=O)C(c2ccccc2)N2CCN(CC(=O)NC3CC3)CC2)c1` (stereo unspecified): the activation was 1.96%.
Under `COCCCN(C(=O)CSCc1ccc(C)cc1)c1c(N)n(Cc2ccccc2)c(=O)[nH]c1=O` stands 7.86%; under `O=C(c1cccs1)N1CCN(Cc2ccc3c(c2)OCO3)CC1`, 25.9% (active).
For the compound `COC(=O)COc1ccc(C2NC(=O)NC(C)=C2C(=O)NCc2ccccc2)cc1OC` (stereo unspecified), the activation is -4.71%.
Under `CCOc1ccccc1NS(=O)(=O)c1cc2c3c(c1)C(C)C(=O)N3CCC2` (stereo unspecified) stands 5.3%; under `CCOc1ccc(CN(Cc2ccco2)C(c2cccs2)c2nnnn2C(C)(C)C)cc1` (stereo unspecified), 6.56%; under `Cc1ccc(C2(c3ccc(C)cc3)NC(=O)N(Cc3c(C)noc3C)C2=O)cc1`, -0.69%.
`CC(C)(C)NC(=O)Cn1cnc2cc([N+](=O)[O-])ccc2c1=O`: the activation is -0.6%.
Regarding `COC(=O)[C@@]1(Cc2ccc(F)cc2)[C@H]2c3cc(C(=O)N4CCCC4)n(Cc4ccc(OC(F)(F)F)cc4)c3C[C@H]2CN1C(=O)c1ccccc1`, the activation is 1.1%.
`Cc1ccc(C(=O)OCC(=O)N2CCCCCC2)cc1S(=O)(=O)N1CCOCC1`: the activation was 4.82%.
As to `COc1ccccc1Nc1nnc(SC(C)C(=O)NC2CC2)s1` (stereo unspecified), the activation was 14.8% (active).
On to `COc1cc2sc(C)nc2cc1C`, for which the activation was -1.33%.
Take `O=S(=O)(Nc1cccc(-c2ccc(N3CCOCC3)nn2)c1)c1ccc(Cl)c(Cl)c1`: the activation is -3.29%.
For the compound `CN1OC[C@@H]2CN[C@H](c3ccc(-c4ccccc4)cc3)C[C@@H]21`, the activation is -5.82%.
Turning to `CCCCN(CC)C(=O)c1ccc2c(c1)OCO2`, the activation is 1.68%.
As for `CCn1cc(-c2cc(C(=O)O)on2)c(C)n1`, the activation was 0.66%.
For the compound `O=S(=O)(c1ccc(OCC(O)CN2CCN(c3ccccc3Cl)CC2)cc1)N1CCOCC1` (stereo unspecified), the activation is 22.4% (active).
For the compound `CC(C)NC(=O)CSc1nnc(COc2ccccc2Cl)o1`, the activation is 0.27%.
Under `COc1ccc(/C=N/NC(=O)C(C)N(c2ccc(OC)cc2)S(C)(=O)=O)cc1` (stereo unspecified) stands -1.2%.
For the compound `COc1ccc(CN2CC(C(=O)NCCN3CCN(c4ccccc4F)CC3)CC2=O)cc1` (stereo unspecified), the activation was -3.29%.
For the compound `Cc1ccc(OCCC(=O)OCC(=O)N2c3ccccc3NC(=O)C2(C)C)cc1`, the activation was -2.36%.
The result for `O=[N+]([O-])c1ccc2oc(-c3cccc(O)c3)nc2c1` reads -2.7%; that for `O=C(Oc1ccc2c(c1)CCC2)N1CCOCC1`, -4.84%.
The result for `O=C1C=C(c2cccc(Cl)c2)C[C@@H](c2ccc(F)cc2)C1` reads -0.66%; that for `Nc1c(C(=O)O)cnn1-c1ccccc1`, 2.02%; that for `Cc1ccccc1CN1CCC(C(=O)Nc2ccc(Oc3cccnc3)cc2)CC1`, -1.91%.
Under `CCOC(=O)[C@]12CCCC=C1N(Cc1ccc3c(c1)OCO3)C(=O)[C@H](CC(=O)NCc1cccs1)C2` stands 23.4% (active); under `COc1cc2ccc(C(C)=O)c(O)c2cc1OC`, -4.06%.
Turning to `COc1ccc(N(C(=O)CNC(=O)c2ccco2)C(C(=O)NCC2CCCO2)c2ccccc2)cc1Cl` (stereo unspecified), the activation is -3.88%.
Under `CCOC(=O)c1cc(-c2sc(NC(=O)c3ccccc3)nc2C)n(CCO)n1` stands -1.86%; under `CCOC(=O)c1ccc(NC(=O)CS(=O)(=O)c2cn(CC)c3ccccc23)cc1`, -0.07%.
